Screens deposited in PubChem BioAssay by The Scripps Research Institute Molecular Screening Center.
The entries come from a sample that favours hits as a whole.
TTR transcr act – increases transthyretin transcription; SH-SY5Y TTR promoter Gaussia luciferase, luminescence; 100% = recombinant luciferase protein wells; activation, % at 16.7 µM; actives 1.3% (n = 92,000); AID 1117267;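 active = activation above the mean of all tested compounds plus 3 SD, cut at about 9.5% in these data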;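 also: cells exposed to compounds for one day before reading; 0% = median of all test compound wells on the plate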
TTR inh HuH7 – HuH7 TTR transcription inhibition, counter-screen; shares compounds with TTR transcr act; actives 4% (n = 1,100); HuH7 TTR promoter-Gaussia luciferase reporter, luminescence; inhibition, % at 16.7 µM; AID 1117279;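 active = average inhibition above the solvent-only control wells' mean plus 3 SD, cut at about 15% in these data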;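 also: 0% = cells with DMSO only and 100% = cells with inhibitor control FD; inhibitors lower well luminescence so higher value means more inhibition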
TTR act confirm – human TTR transcription activation, confirmation. activation, % at 16.7 µM. 1,100 tested, under 10 active. shares compounds with TTR transcr act. SHSY5Y TTR promoter Gaussia luciferase, luminescence; 100% = purified Lucia enzyme wells, no cells;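 active = mean activation above a set limit taken from the earlier primary screen, cut at about 11% in these data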;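 also: 0% = DMSO-treated cells and 100% = recombinant Lucia luciferase without cells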
Starred values were filed as active, the others as inactive.

SMILES	TTR transcr act	others
COc1cccc(N(C)C(=O)[C@@H](C2CC2)[C@@H](O)c2ccc3ccccc3c2)c1	1.1
COc1cccc(C(=O)OCC(=O)N2CCc3ccccc32)c1OC	11.7*	TTR inh HuH7=-16.8;TTR act confirm=1.3
O=C(OCc1cn(Cc2ccccc2F)nn1)N1CCCC1	-0.1
O=C(Nc1ccccc1)NC1CCCCCCC1	-1.0
O=C(NCC(c1ccccc1)c1ccccc1)[C@H](Cc1ccccc1)NC1(C(=O)NC2CCCCC2)CCOCC1	-1.0
CC(C)(C)[C@H]1C=C(C(=O)NCc2ccccc2)O[C@@H](OCCCCO)C1	18.5*	TTR inh HuH7=-30.9;TTR act confirm=1.1
CCCOc1cccc(C2/C(=C(/O)c3ccc(OC)cc3)C(=O)C(=O)N2CCN(C)C)c1 (centres undefined)	3.8
O=C(O)CCN1C(=O)/C(=C/c2cccc(OCc3ccc(F)cc3)c2)SC1=S	-1.2
N#Cc1cccc(-n2cc(COC(=O)NCCc3ccccc3)nn2)c1	-0.1
Cc1ccc(C#N)c(SCCN2CCCCC2)n1	-0.8
CCCSc1ncnc2[nH]ncc12	12.8*	TTR inh HuH7=-4.2;TTR act confirm=-0.5
COc1cccc(NC(=O)CN(C)C(=O)c2cc(S(=O)(=O)NCc3ccccc3)ccc2C)c1	31.9*	TTR inh HuH7=-20.1;TTR act confirm=0.7
COc1ccc(C(=O)N2CCN(C(=O)C3COc4ccccc4O3)CC2)cc1 (centres undefined)	-0.1
O=C(NCc1nnc2c3ccccc3c(-c3ccccc3)nn12)c1ccccc1Cl	13.8*	TTR inh HuH7=-6.5;TTR act confirm=0.3
CCOc1ccc(/C=N/n2nnnc2N)cc1O	1.4
COC(=O)[C@]12C[C@H](CC(=O)NCc3ccc(C)o3)C(=O)N(Cc3cccc4ccccc34)C1=C[C@H](COCc1ccccc1)O[C@@H]2C	-0.4
c1ccc(-c2nnc(CSc3nnc(-c4cccs4)o3)o2)cc1	1.1
O=C(CCCCCCCCC(=O)N/N=C/c1ccco1)N/N=C/c1ccco1	0.8
CCOC(=O)c1cc2cc(OC)ccc2n1C1CCN(CCc2ccccc2)CC1	1.3
CCC[C@H]1[C@@H](N(C)CC2CCCCC2)CC[C@@]23CCCN2C(=O)CCC[C@@H]13	-1.0
Cc1ccccc1-c1nc(CSc2nc3c(c(=O)[nH]2)CCC3)c(C)o1	1.3
O[C@H]1C[C@H](c2ccccc2)N(CC2CCCCC2)C[C@@H]1n1cc(-c2ccc(F)cc2)nn1	1.9
O=C(CSc1ccc(Cl)cc1)Nc1cccc(-c2nc3ncccc3o2)c1	-1.7
COc1cc(CNCc2ccccn2)ccc1OCc1ccccc1Cl	-1.4
Cc1nc2sc(C(c3ccccc3)N3CC(C)OC(C)C3)c(O)n2n1 (centres undefined)	-0.8
SMILES	TTR transcr act	others
CCOC(=O)Cn1c(=O)oc2cc(S(=O)(=O)NC(C)(C)CC)ccc21	0.3
CCCCNC(=O)Nc1c(C(=O)OCC)[nH]c2ccccc12	1.0
C=CC(=O)N1C/C=C\C(c2ccc(OC)cc2)N(Cc2ccc(F)cc2)C(=O)C1 (centres undefined)	-1.9
COc1cc(-c2cc(C(=O)NN3CCN(C)CC3)c3ccccc3n2)cc(OC)c1OC	35.8*	TTR inh HuH7=-10.8;TTR act confirm=3.0
COc1cc(SC)ccc1C(=O)NCc1ccc(C)cc1	-2.1
O=C(NCCc1c[nH]c2ccccc12)OCc1cn(-c2ccc(Cl)cc2)nn1	-0.7
CN(C(=O)CSc1ncnc2sc3c(c12)CCCC3)C1CCS(=O)(=O)C1 (centres undefined)	0.1
CC(C)N1CCc2c(-c3nc4ccccc4s3)csc2C1	-0.8
CCOC(=O)[C@H]1[C@H]2COc3ccccc3[C@@H]2N2C(=O)c3cc(Cl)ccc3NC(=O)[C@@]12C	3.5
C[C@@H](O[Si](c1ccccc1)(c1ccccc1)C(C)(C)C)[C@H]1C(=O)N[C@H](Cc2cn(S(=O)(=O)c3ccccc3)c3ccccc23)C(=O)N1C	-1.1
C[C@@H]1CN([C@@H](C)CO)C(=O)c2cccc(NC(=O)Nc3cccc4ccccc34)c2O[C@H]1CN(C)S(=O)(=O)c1ccc(Cl)cc1	0.1
CCOc1ccc(Oc2nc(NCC(C)C)nc(OC)n2)nn1	1.5
CCOC(=O)[C@H]1[C@H]2COc3ccc(Cl)cc3[C@@H]2N2C(=O)c3cc(Br)ccc3NC(=O)[C@@]12C	15.9*	TTR inh HuH7=5.4;TTR act confirm=-0.5
CC(Oc1ccccc1)C(=O)N1CCN=C1SCc1ccccc1 (centres undefined)	11.8*	TTR inh HuH7=29.0*;TTR act confirm=-1.7
Cc1cccc(NC(=O)CCC(=O)N/N=C/c2ccco2)c1	9.7*	TTR inh HuH7=-15.1;TTR act confirm=0.0
CCN(C(=S)Nc1ccc(C(C)=O)cc1)C1CCCCC1	32.2*	TTR inh HuH7=-4.2;TTR act confirm=-0.3
Cc1cc(C)nc(NCc2ccc(Cl)cc2)n1	-0.8
CC(=O)c1ccc(NC(=O)NC2CCCCN(Cc3ccc(Cl)cc3)C2=O)cc1 (centres undefined)	-1.9
COc1ccc(N(C(C)C(=O)N/N=C/c2cccnc2)S(C)(=O)=O)cc1 (centres undefined)	-0.6
C[C@@H]1CN([C@@H](C)CO)C(=O)CCCn2cc(nn2)CO[C@H]1CN(C)C(=O)Cc1ccccc1	0.1
CCOC(=O)Cn1nc2sc3ccccc3n2c(=O)c1=O	2.2
COc1ccc(-c2cc(=O)c3c(OC)c(OC)c(OC)c(OC)c3o2)cc1	-2.6
COc1ccc(CC(=O)N2CCN=C2SC)cc1OC	1.4
COc1cc(-c2cc(C(=O)OCC(=O)NC3CC3)c3ccccc3n2)cc(OC)c1OC	-3.2
O=C(NCCCc1ccccc1)[C@H](Cc1ccccc1)NC1(C(=O)NCCc2c[nH]c3ccccc23)CCOCC1	0.7
SMILES	TTR transcr act	others
CCCCCCCCN1C(=O)N(Cc2ccc(OC)cc2)S(=O)(=O)c2ccc(F)cc21	-1.1
COc1ccc(CNC(=O)/C=C/c2ccco2)cc1OC	12.6*	TTR inh HuH7=-6.8;TTR act confirm=0.4
CC1CCN(c2ncccc2C(=O)O)CC1	1.7
COc1ccccc1C(=O)NC(CCSC)C(=O)OCC(=O)N1CCCC1=O (centres undefined)	-0.8
CN1CCN(c2ccc([N+](=O)[O-])cc2C(=O)c2ccccc2)CC1	-2.1
COc1ccc(/C=N\NC(=O)CCc2c(C)n[nH]c2C)c(OC)c1OC	-0.9
CSc1ncccc1C(=O)NNC(=O)c1csc(N2CCOCC2)n1	1.4
CC(C)CC(c1nnnn1C1CCCCC1)N1CCN(c2ncccn2)CC1 (centres undefined)	-1.4
COc1ccc(C)cc1S(=O)(=O)Nc1ccc2c(c1)N(C(C)=O)CCC2	2.5
O=C(CN1CCC(NC(=O)c2ccccc2Cl)CC1)NCc1ccccc1	0.3
CCC[C@H]1[C@@H](NC(=O)c2cccc(C(F)(F)F)c2)CC[C@@]23CCCN2C(=O)CCC[C@@H]13	3.0
O=C(c1ccc2c(c1)OCO2)N1CCN(c2ccccc2)CC1	5.7
CCCCOCCCNC(=O)C[C@H]1C(=O)N(Cc2ccc(OC)cc2)C2=CCCCC[C@@]21C(=O)OC	-0.3
CCOC(=O)Cn1c(=O)oc2cc(S(=O)(=O)N(CCN(C)C)Cc3ccccc3)ccc21	0.0
COc1cc(SC)ccc1C(=O)NCCNC(=O)c1nonc1N	14.4*	TTR inh HuH7=-28.1;TTR act confirm=0.3
CC(=C/c1ccc(C(C)C)cc1)/C=N/NC(=O)c1ccncc1	10.4*	TTR inh HuH7=-3.9;TTR act confirm=-0.5
